Only some compounds are listed: those with a hit (about 1.1% of all), similar ones and a draw of the others.
VDR inhibitor – blocks the human vitamin D receptor | 0.93% of 400,000 active | Potency, µM, hits mostly inhibitors | AID 504847 | P11473 | VDR-SRC2-3 peptide fluorescence polarization, 2 h
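Signal is fluorescence polarization, reporting how far test compounds block the interaction of VDR with the SRC2-3 coregulator peptide after a 2 h room-temperature incubation.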
Tb PGK inh – inhibitors of T. brucei phosphoglycerate kinase. P07378. PGK/GAPDH coupled, Kinase-Glo luminescence, 60 min. Potency, µM (doses to about 57.5 µM), actives largely listed as inhibitors. 0.043% of 380,000 active. AID 602233; also: nearly all actives have a fitted effect of over 60% in size
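Luminescent ATP detection (Kinase-Glo Plus) follows a 60-minute room-temperature incubation, with wells lacking PGK as controls. Buffer: 100 mM TEA (pH 7.6), 5 mM MgCl2, 0.01% Tween-20. Coupling enzyme GAPDH (100 nM final) supplies unstable 1,3-BPG in-well.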
Tb PFK block – inhibitors of T. brucei phosphofructokinase | O15648 | 0.17% of 330,000 active | Potency, µM (series often up to 57.5 µM), usual class: inhibitors | T. brucei PFK, ADP-Glo luminescence; also: nearly all actives have a fitted effect of over 60% in size
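ADP-Glo luminescence quantified ADP after 45 min at room temperature, with 1.25 nM T. brucei PFK, 0.1 mM ATP and 0.5 mM fructose-6-phosphate in pH 8.0 TEA buffer. qHTS titrations up to 57 µM; curves classified by quality.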
Pin1 inhibitor – inhibitors of human Pin1 | Pin1 FP peptide displacement, HiFluor488, 10 min | Potency, µM (doses to about 115 µM), most hits filed as inhibitors | 0.009% of 390,000 active | AID 504891; active = well fitted inhibition curve with a large enough effect in the polarisation, with a control signal flat, not every such curve was filed as active; inconclusive = small, poorly fitted or top-dose-only effect, or effect the other way, or a change in a side signal; inactive = no such curve, though single readings can be large or run the other way; the % refers to the polarisation
Target sequence (Q13526 whole entry, looked up): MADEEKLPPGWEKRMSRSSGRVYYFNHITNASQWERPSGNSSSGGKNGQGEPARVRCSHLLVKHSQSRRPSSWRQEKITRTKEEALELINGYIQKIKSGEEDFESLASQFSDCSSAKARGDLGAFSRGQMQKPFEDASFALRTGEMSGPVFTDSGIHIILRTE
GLS inh – blocks human kidney-isoform glutaminase activity | 0.21% of 410,000 active | GLS enzymatic activity, qHTS titration | O94925 | AID 624170 | Potency, µM (highest dose often 45.5 µM), most hits filed as inhibitors
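hKGA; 45 mM KH2PO4 pH 8.2 + 0.02% Tween-20; cpd via pin tool; 1 mM Gln soln; GluOx/HRP/Amplex Red; RT 30 min; fluor. t0 & final.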
VDR confirm – confirmation of human vitamin D receptor inhibitors; VDR-coactivator inhibition assay, qHTS confirmation; 89% of 840 active; shares compounds with VDR inhibitor; AID 602199; Potency, µM, hits mostly inhibitors
VDR FP – VDR (human) coactivator binding inhibition, fluorescein polarization; AID 602200; shares compounds with VDR inhibitor; Potency, µM (doses to about 57.1 µM), usual class: inhibitors; 48% of 840 active; VDR-coactivator binding, fluorescein fluorescence polarization
VDR bla reporter – confirmation of human vitamin D receptor inhibitors in reporter cells. shares compounds with VDR inhibitor. Potency, µM (top dose mostly 46.1 µM), usual class: inhibitors. AID 602202. VDR beta-lactamase reporter cells, FRET ratio; cells co-treated with VDR agonist LG190178. 23% of 840 active
VDR cytotox – counter-screen for vitamin D receptor inhibitors: cytotoxicity; cytotoxicity counter-screen, cell viability, qHTS; Potency, µM (top dose mostly 48.3 µM), actives largely listed as cytotoxic; 18% of 840 active; shares compounds with VDR inhibitor; also: nearly all actives have a fitted effect of over 75% in size
Large screens that a line does not name were inactive (follow-up assays come after a bar, where shown). Unless noted, calls follow the shape of the dose curve; as a rule, active = well fitted curve in the direction sought with a large enough effect; inconclusive = small, poorly fitted or top-dose-only effect, or another doubt; inactive = no such curve, though single readings can be large; an effect the other way counts as inactive or inconclusive.

CS(=N)(=O)CC[C@@H](N)C(=O)O (stereo not given in full)	none (no result: Tb PGK inh, Tb PFK block, Pin1 inhibitor, GLS inh)
O=C1CCCC2[C@@H]3CCCN4CCC[C@@H](CN12)C34 (stereo not given in full)	none (no result: Tb PGK inh, Tb PFK block, Pin1 inhibitor, GLS inh)
O=C1NC(=O)N(CCc2ccc(F)cc2)C(=O)/C1=C/c1ccco1	Tb PGK inh inconclusive
CC1CC(Cl)CCC1C(=O)OC(C)(C)C (stereo not given)	none (no result: Tb PGK inh, Tb PFK block, Pin1 inhibitor, GLS inh)
O=C1NC(=O)N(CCc2ccc(F)cc2)C(=O)/C1=C/c1cccs1	VDR inhibitor 18µM | VDR confirm 9.5 | VDR FP inconclusive | VDR bla reporter inactive | VDR cytotox inactive
COc1ccc(/C=C2/C(=O)NC(=O)N(C3CCCCC3)C2=O)cc1CSc1ccccn1	none (no result: VDR inhibitor, Tb PGK inh, Pin1 inhibitor, GLS inh)
O=C1NC(=O)N(CCC2=CCCCC2)C(=O)/C1=C\c1cccs1	VDR inhibitor 45µM | VDR confirm 8.4 | VDR FP inconclusive | VDR bla reporter inactive | VDR cytotox inactive
O=C1NC(=O)N(c2ccccc2)C(=O)/C1=C\c1ccccc1[N+](=O)[O-]	VDR inhibitor 45µM | VDR confirm 21 | VDR FP 28µM | VDR bla reporter inactive | VDR cytotox inactive
COc1ccc(/C=C2/C(=O)NC(=S)N(C3CC3)C2=O)cc1CN1C(=O)c2ccccc2C1=O	VDR inhibitor 45µM, GLS inh inconclusive | VDR confirm 11 | VDR FP 7.9µM | VDR bla reporter inactive | VDR cytotox inconclusive
Cc1cc(NC(=O)c2cccn(Cc3cccc([N+](=O)[O-])c3)c2=O)no1	none (no result: Tb PFK block)
COc1cc(/C=C/[N+](=O)[O-])ccc1O	VDR inhibitor 28µM | VDR confirm 30 | VDR FP inconclusive | VDR bla reporter inconclusive | VDR cytotox inconclusive
O=C(O)CCn1cc(C=C2C(=O)NC(=S)NC2=O)c(-c2ccccc2)n1	VDR inhibitor 10µM, Pin1 inhibitor inconclusive, GLS inh inconclusive | VDR confirm 21 | VDR FP inconclusive | VDR bla reporter inactive | VDR cytotox inactive
O=C(/C=C/c1ccccc1)c1c(O)n(CCc2ccccc2)c(=O)[nH]c1=O	VDR inhibitor inconclusive | VDR confirm 2 | VDR FP inconclusive | VDR bla reporter 18µM | VDR cytotox inactive
CC(C)n1c(O)c(C2c3cc(Cl)ccc3Oc3[nH]c(=O)n(C(C)C)c(=O)c32)c(=O)[nH]c1=O (stereo not given)	VDR inhibitor 8.9µM, GLS inh inconclusive | VDR confirm 4.2 | VDR FP inconclusive | VDR bla reporter 5.2µM | VDR cytotox inconclusive
O=C(O)CCn1cc(C=C2C(=O)NC(=S)NC2=O)c(-c2cc3ccccc3oc2=O)n1	VDR inhibitor inconclusive, GLS inh inconclusive
Cc1o[nH]c(=O)c1C[C@H](N)C(=O)O	none (no result: Tb PGK inh, Tb PFK block, Pin1 inhibitor, GLS inh)
CC(=O)c1c(O)n(-c2cccc(Cl)c2)c(=O)[nH]c1=O (tested in a mixture with another compound)	Pin1 inhibitor inconclusive
CCOC(=O)N1CCN(/[N+]([O-])=N/Oc2ccc([N+](=O)[O-])cc2[N+](=O)[O-])C(C)C1 (stereo not given)	none (no result: Tb PGK inh, Tb PFK block, GLS inh)
Cc1ccccc1N1C(=O)NC(=O)/C(=C\c2ccc3c(c2)CCCN3Cc2ccccc2)C1=O	VDR inhibitor 40µM, Pin1 inhibitor inconclusive, GLS inh inconclusive | VDR confirm 12 | VDR FP inactive | VDR bla reporter inactive | VDR cytotox inactive
Cc1cc(C)c(S(=O)(=O)N2Cc3ccccc3-n3nncc3C2)c(C)c1	none (no result: VDR inhibitor, Tb PFK block, Pin1 inhibitor)

Compound activity (PubChem BioAssay)
